ELG1 genotox: qHTS screen for small molecules that induce genotoxicity in human embryonic kidney (HEK293T) cells expressing luciferase-tagged ELG1; Potency, µM (highest dose often 46 µM), actives largely listed as activators; actives 1.3% (n = 330,000); HEK293T ELG1-luciferase reporter, luminescence, 16 h; note: nearly all actives have a fitted effect of over 60% in size
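HEK293T cells expressing luciferase-tagged ELG1 were treated with compound or DMSO for 16 hr at 37°C. Luciferase activity was then read after 30 min with ONE-Glo at room temperature; rising signal flags genetic stress.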
NPC1 prom act: qHTS Assay for NPC1 Promoter Activators | Potency, µM (series often up to 9.22 µM), usual class: activators | AID 485313, 2010 | actives 2.4% (n = 320,000) | Huh7 NPC1 promoter luciferase reporter, 24 h; note: nearly all actives have a fitted effect of over 60% in size
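Readout is luciferase luminescence, reflecting NPC1 promoter activation in stably transfected Huh7 cells after 24 h compound exposure at 37 °C in reduced-serum medium with 10% FBS.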
SMN2 splice enh: qHTS Assay for Enhancers of SMN2 Splice Variant Expression; HEK293 SMN2-luciferase splicing reporter, luminescence, 30-36 h; Potency, µM (series often up to 46.1 µM), usual class: activators; actives 2.8% (n = 210,000); note: nearly all actives have a fitted effect of over 55% in size
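HEK293 cells carry an SMN2 minigene-luciferase reporter in which exon 7 inclusion puts luciferase in frame. Cells were seeded at 2000 cells/well, attached for 10-12 hours, then exposed to compounds for 30-36 hours at 37C before ONE-Glo luminescence.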
FLuc counter: qHTS profiling assay for firefly luciferase inhibitor/activator using purifed enzyme and Km concentrations of substrates (counterscreen for miR-21 project) | purified FLuc, Km substrates, luminescence inhibition | Potency, µM (top dose mostly 57.5 µM), hits mostly inhibitors | actives 6.9% (n = 360,000) | AID 588342, 2011; note: nearly all actives have a fitted effect of over 55% in size
Target sequence (P08659 whole entry, looked up): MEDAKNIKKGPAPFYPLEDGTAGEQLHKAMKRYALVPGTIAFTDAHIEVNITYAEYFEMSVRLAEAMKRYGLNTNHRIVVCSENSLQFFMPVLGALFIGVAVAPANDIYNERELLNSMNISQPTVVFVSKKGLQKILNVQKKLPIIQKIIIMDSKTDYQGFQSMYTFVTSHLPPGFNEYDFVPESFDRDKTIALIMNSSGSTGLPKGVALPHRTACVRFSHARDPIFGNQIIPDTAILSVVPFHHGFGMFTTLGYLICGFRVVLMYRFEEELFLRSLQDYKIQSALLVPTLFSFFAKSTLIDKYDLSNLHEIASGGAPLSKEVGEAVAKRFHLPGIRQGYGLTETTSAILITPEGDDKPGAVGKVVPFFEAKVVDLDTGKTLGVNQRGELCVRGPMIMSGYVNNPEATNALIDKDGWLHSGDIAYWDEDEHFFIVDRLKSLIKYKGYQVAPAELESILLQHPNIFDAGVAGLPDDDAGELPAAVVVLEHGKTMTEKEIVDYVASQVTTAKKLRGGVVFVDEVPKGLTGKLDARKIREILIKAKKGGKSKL
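Biochemical qHTS of compounds, final roughly 60 µM downward over six points, against 10 nM purified firefly luciferase using Km concentrations of substrates (10 uM D-luciferin, 10 uM ATP) in Tris acetate pH 7.5 buffer; luminescence output.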
KinaseGlo FLuc: Counterscreen for Luciferase (Kinase-Glo TM) Inhibition; Luciferin 4-monooxygenase (Photuris pensylvanica), Q27757; Kinase-Glo luciferase, ATP luminescence, 8 min; Potency, µM (series often up to 38.3 µM), most hits filed as inhibitors; actives 0.28% (n = 200,000); note: nearly all actives have a fitted effect of over 60% in size
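Light output from Kinase-Glo luciferase with luciferin and 10 uM ATP in 50 mM imidazole pH 7.2, KCl, MgCl2, Tween 20, BSA; compound pin-delivered, 8-min ambient incubation, then luminescence read.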
Rab9 prom act: qHTS Assay for Rab9 Promoter Activators. AID 485297, 2010. Potency, µM (titrated, usually from 9.22 µM), actives largely listed as activators. actives 2.8% (n = 320,000). Huh7 Rab9 promoter-luciferase reporter, luminescence, 24 h; note: nearly all actives have a fitted effect of over 60% in size
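Promoter activation is measured as luciferase luminescence in Huh7 cells stably transfected with a Rab9 promoter–luciferase construct, following 24 h compound exposure at 37 °C and 10 min reagent incubation at ambient temperature.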
Hits are given with their value; n = inactive; u = inconclusive; x = no result given; [ ] = dose if it differs, or a comment. Only some compounds are listed: those with a hit (about 7.5% of all), similar ones and a draw of the others. Calls come from the whole dose curve; as a rule, active = well fitted curve in the direction sought with a large enough effect; inconclusive = small, poorly fitted or top-dose-only effect, or another doubt; inactive = no such curve, though single readings can be large; an effect the other way counts as inactive or inconclusive.

SMILES	ELG1 genotox	NPC1 prom act	SMN2 splice enh	FLuc counter	KinaseGlo FLuc	Rab9 prom act
Cc1ccsc1C(=O)OCC(=O)c1ccc[nH]1	u	u	x	13µM	x	2.8µM
CNC(=S)N/N=C/c1cccc(OCc2ccccc2F)c1	u	n	n	4.8µM	n	n
COCCN(C(=O)Nc1ccc(OC)cc1)c1nc2ccccc2s1	n	n	x	n	x	n
Cc1ccccc1-n1c(C)cc(/C=N/Nc2ccc([N+](=O)[O-])cn2)c1C	u	u	n	u	n	u
COc1ccc(-c2cc3c(=O)n(CC(=O)NCCCc4ccccc4)ncn3n2)cc1	u	2.82µM	x	u	x	3.98µM
COc1cc(Cl)ccc1OCc1cc(C(=O)NCC(C)c2ccccc2)no1 (stereo not drawn)	n	n	x	21µM	x	n
Cc1ccc(NC(=O)c2cccc(S(=O)(=O)N3CCN(c4ccccc4)CC3)c2)nc1	15µM	n	x	n	x	n
O=C(COc1ccc(Cl)cc1)Nc1ccc2[nH]ncc2c1	n	n	x	n	x	n
Cc1ccc(-c2nsc3c(N4CCC(C(N)=O)CC4)ncnc23)cc1	u	1.6µM	n	1.5µM	n	2.8µM
Clc1ccc(-c2noc(COc3ccccc3)n2)cc1	n	n	n	13µM	n	n
CCN1CCN(c2ncnc3c2cnn3-c2ccc(C)cc2)CC1	x	x	x	11µM	x	x
Fc1ccc(COc2ccccc2-c2ccnc3ncnn23)cc1	u	n	n	n	n	n
CCc1ccc(C(=O)COC(=O)c2ccc(Cl)nc2)cc1	n	n	n	9.5µM	n	u
CN1CCCN(S(=O)(=O)c2cccc(C(F)(F)F)c2)c2nc3ccccc3nc21	n	n	x	x	x	n
C[Si](C)(c1ccc(C(=O)O)cc1)c1ccc(C(=O)O)cc1	x	x	n[9.22 µM]	x	n[7.66 µM]	x
Cc1ccc(C(=O)N/N=C\c2ccc3c(c2)OCO3)cn1	n	n	x	17µM	x	n
Cc1nc2ccccc2c2oc(C(=O)N3CCC(C)CC3)cc12	n	n	x	u	x	n
O=C(Nc1nc2ccc(F)cc2s1)C1CCN(S(=O)(=O)c2cc([N+](=O)[O-])ccc2Cl)CC1	n	n	n[1.84 µM]	10.7µM	n	n
O=C(Nc1ccc(Cl)cc1F)C1CC1c1ccccc1 (stereo not drawn)	n	n	x	u	x	n
COc1cc(NC(=O)C(CCSC)NS(=O)(=O)c2ccc3c(c2)oc(=O)n3C)cc(OC)c1 (stereo not drawn)	x	x	x	n	x	x
Cc1cccc(C(=O)Nc2cccc(C(=O)N/N=C/c3ccc4c(c3)OCO4)c2)c1	n	n	x	1.9µM	x	n
CC(/C=N/N1CCN(c2ccccc2)CC1)=C\c1ccco1	u	2µM	14.1µM	2.39µM	7.94µM	u
CCCc1cc(=O)oc2cc(C)c3c(-c4ccccc4)coc3c12	x	x	n	u	x	x
O=C(Nc1nccs1)C1=COCCO1	n	x	x	x	x	x
Cc1ccc(C(=O)NCCc2ccc(F)cc2)s1	u	1.41µM	4.47µM	9.53µM	n	2.82µM
SMILES	ELG1 genotox	NPC1 prom act	SMN2 splice enh	FLuc counter	KinaseGlo FLuc	Rab9 prom act
Cc1cc(C(=O)CSc2ncccn2)c(C)n1Cc1ccco1	u	1µM	3.55µM	3.01µM	n	0.562µM
Cn1cc([N+](=O)[O-])c(C(=O)NCc2cc3ccccc3[nH]2)n1	n	n	n	n	n	n
COCCCNC(=O)c1ccc2c(c1)N=C(C)c1c(C)ccc(C)c1S2	x	x	u	n	x	x
O=C(Nc1ccc2c(c1)OCCO2)C1CC1c1ccccc1 (stereo not drawn)	u	u	11µM	9.5µM	n	4µM
O=C(Nc1nncs1)C1COc2ccccc2O1 (stereo not drawn)	n	n	u	u	n	n
CCOc1ccc(-c2nnc(NC3=NCCCCC3)o2)cc1	2.31µM	u	12.6µM	4.78µM	n	1.58µM
C/C(=N\NC(=O)c1ccn(C)n1)c1cccc(NC(=O)c2ccc(C)s2)c1	n	u	u	3µM	n	n
CCC(=O)Nc1cccc(-c2ccc(N3CCN(C)CC3)nn2)c1	u	2.51µM	x	6.75µM	x	u
O=C(N/N=C/c1cccc2ccccc12)c1ccc(CN2CCOCC2)cc1	n	n	x	17µM	x	n
Cc1c(CC(=O)NC(C)C)c(=O)oc2cc3c(cc12)CCC(C)(C)O3	n	u	x	u	x	3.16µM
CCOC(=O)c1csc(NC(=O)c2ccc3c(c2)OCCO3)n1	n	u	x	3.79µM	x	u
C=CCn1c(C)cc(C(=O)COC(=O)c2cncc(Br)c2)c1C	n	n	x	1.9µM	x	u
CCc1ccccc1NC(=O)CSc1nc2ncccc2o1	x	x	x	n	x	x
COc1ccc(C2=CC(c3sccc3C)n3nnnc3N2)cc1 (stereo not drawn)	u	2.8µM	n	n	n	2.8µM
CCOc1cc(CNC(=O)c2ccc3nc(C(C)C)oc3c2)cc(OCC)c1OCC	x	x	x	n	x	x
CCOC(=O)c1ccccc1NC(=O)Cc1c(C(=O)O)n(C)c2ccccc12	n	n	x	n	x	n
CC1=NOC(=O)/C1=C\c1ccc(-c2ccccc2Br)o1	n	n	n	11µM	n	n
Cc1ccccc1NC(=O)Cn1c(=O)n(CCCC(=O)NCc2ccc3c(c2)OCO3)c(=O)c2ccccc21	x	x	n	n	x	x
O=C(Nc1ccc(F)cc1F)C1CCCN(c2ncnc3c2nc2n3CCCCC2)C1 (stereo not drawn)	n	n	x	n	x	n
Cc1ccc(CN(Cc2ccco2)C(=O)c2ccc(OCC(C)C)cc2)cc1	x	x	n	n	x	x
Brc1cccc(CSc2nnc(-c3ccncc3)o2)c1	n	n	x	n	x	n
O=C(Nc1ccc(F)cc1F)c1ccc2ncsc2c1	n[9.26 µM]	2.51µM	x	26.9µM	x	3.98µM
CN(C)c1ccc(/C=C(\C#N)c2nc3ccccc3c(=O)[nH]2)cc1	x	x	n	0.301µM	x	x
O=C(N/N=C/c1cccc([N+](=O)[O-])c1)c1ccc(CN2CCOCC2)cc1	n	n	n[1.84 µM]	u	n	n
CCOc1ccc(CCNC(=O)CSCC(=O)Nc2cccc(C)c2)cc1OCC	n	n	x	n	x	n
SMILES	ELG1 genotox	NPC1 prom act	SMN2 splice enh	FLuc counter	KinaseGlo FLuc	Rab9 prom act
CC(OC(=O)c1cc(=O)[nH]c2ccccc12)C(=O)Nc1ccccc1F (stereo not drawn)	n	n	x	n	x	n
CC(=O)c1ccc(NC(=O)c2cnsn2)cc1	u	2µM	x	12µM	n	1µM
Cc1ccccc1Nc1c(-c2cccnc2)nc2ccc(Br)cn12	n	n	n	n	n	n
Clc1ccc(-c2noc(/C=C/c3ccccc3)n2)cc1	u	n	x	u	x	n
CC(C)Oc1ccc(C(=O)N/N=C/c2ccc(-c3ccc(S(=O)(=O)Nc4ncccn4)cc3)o2)cc1	n	n	n	26.9µM	n	n
CCOC(=O)c1cnc2c(Cl)cc(Cl)cc2c1Nc1cc(C(=O)O)ccc1C	x	x	n	12µM	x	x

Assay outcomes as filed in PubChem BioAssay.
